Reference: PMC5700166
Residue numbers refer to the chain shown, from its start.

Experiments:
Assay in all cases: protein-binding microarray (PBM); PBM: ~300 nM protein, 6 mM HEPES pH 7.8, 80 mM KCl, 0.5 mM EDTA, 0.5 mM EGTA, 6% glycerol, 35 ng/ul poly-dIdC, 1% milk, 1 h, room temperature; Ap Aiptasia and Nv Nematostella (sea anemones) / Co Capsaspora / Aq Amphimedon (sponge) / Dm Drosophila / Hu human; RHD is the Rel homology domain; high values mean tight binding
Conditions in all cases: dsDNA, one strand shown
GST-Ap-NF-kB RHD = molecular target: T1, GST-Ap-NF-kB RHD (Exaiptasia pallida (Aiptasia), UniProt A0A913YAJ5 2-422)
T1 sequence: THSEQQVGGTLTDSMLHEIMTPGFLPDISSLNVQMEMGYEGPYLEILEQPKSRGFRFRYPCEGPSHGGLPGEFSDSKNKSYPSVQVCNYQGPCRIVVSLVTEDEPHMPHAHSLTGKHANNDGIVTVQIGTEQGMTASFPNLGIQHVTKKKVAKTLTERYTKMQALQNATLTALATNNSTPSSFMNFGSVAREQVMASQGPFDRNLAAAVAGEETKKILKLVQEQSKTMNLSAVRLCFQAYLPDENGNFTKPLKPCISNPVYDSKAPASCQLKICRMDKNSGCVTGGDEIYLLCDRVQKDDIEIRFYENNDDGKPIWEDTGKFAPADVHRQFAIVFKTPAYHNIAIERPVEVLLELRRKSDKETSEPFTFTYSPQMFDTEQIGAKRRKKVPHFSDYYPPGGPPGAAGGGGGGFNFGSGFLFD

[1] = molecular target: T2, GST-Nv-NF-kB (Cys allele) (Nematostella vectensis, UniProt E5G601 2-411)
T2 sequence: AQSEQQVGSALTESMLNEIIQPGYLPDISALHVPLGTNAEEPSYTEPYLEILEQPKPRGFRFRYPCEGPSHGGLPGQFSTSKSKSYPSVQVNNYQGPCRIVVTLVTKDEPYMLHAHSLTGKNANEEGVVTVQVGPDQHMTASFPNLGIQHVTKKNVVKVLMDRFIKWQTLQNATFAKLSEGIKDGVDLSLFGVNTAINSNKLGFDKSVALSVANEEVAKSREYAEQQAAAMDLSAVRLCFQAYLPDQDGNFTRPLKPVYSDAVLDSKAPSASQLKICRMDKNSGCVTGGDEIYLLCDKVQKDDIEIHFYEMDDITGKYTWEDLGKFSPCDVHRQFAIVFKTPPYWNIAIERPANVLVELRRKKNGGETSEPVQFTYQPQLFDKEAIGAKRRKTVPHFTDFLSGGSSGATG

[2] = molecular target: T3, GST-Nv-NF-kB (Ser allele) (Nematostella vectensis, UniProt A7UNT2 2-411)
T3 sequence: T2 sequence with Q21R, C66S, S207N, E215Q, V217A, E225K, A268E, D399E

GST-Co-NF-kB = molecular target: T4, GST-Co-NF-kB (Capsaspora owczarzaki, UniProt F1ARL5 200-546)
T4 sequence: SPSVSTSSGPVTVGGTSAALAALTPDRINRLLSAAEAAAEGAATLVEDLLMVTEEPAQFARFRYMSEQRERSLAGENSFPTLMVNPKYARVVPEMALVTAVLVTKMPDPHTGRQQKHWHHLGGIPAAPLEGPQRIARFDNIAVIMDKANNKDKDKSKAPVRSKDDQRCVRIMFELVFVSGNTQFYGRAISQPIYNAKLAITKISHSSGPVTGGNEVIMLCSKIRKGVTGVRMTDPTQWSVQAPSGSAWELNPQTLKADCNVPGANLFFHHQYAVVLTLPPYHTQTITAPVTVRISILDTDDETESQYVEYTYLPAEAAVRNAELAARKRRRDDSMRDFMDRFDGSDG

GST-Dm-Relish = molecular target: T5, GST-Dm-Relish (Drosophila melanogaster, UniProt Q94527 99-473)
T5 sequence: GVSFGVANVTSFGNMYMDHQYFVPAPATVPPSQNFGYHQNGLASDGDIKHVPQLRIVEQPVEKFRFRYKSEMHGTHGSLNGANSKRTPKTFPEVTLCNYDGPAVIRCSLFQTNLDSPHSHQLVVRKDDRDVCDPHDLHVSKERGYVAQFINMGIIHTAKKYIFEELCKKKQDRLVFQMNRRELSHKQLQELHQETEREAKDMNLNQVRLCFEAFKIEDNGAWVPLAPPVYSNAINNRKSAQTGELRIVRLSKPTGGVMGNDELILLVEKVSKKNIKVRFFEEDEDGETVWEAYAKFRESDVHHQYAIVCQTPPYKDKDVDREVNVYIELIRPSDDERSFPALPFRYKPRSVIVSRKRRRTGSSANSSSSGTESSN

GST-Aq-NF-kB = molecular target: T6, GST-Aq-NF-kB (Amphimedon queenslandica, UniProt A9Y5G7 2-389)
T6 sequence: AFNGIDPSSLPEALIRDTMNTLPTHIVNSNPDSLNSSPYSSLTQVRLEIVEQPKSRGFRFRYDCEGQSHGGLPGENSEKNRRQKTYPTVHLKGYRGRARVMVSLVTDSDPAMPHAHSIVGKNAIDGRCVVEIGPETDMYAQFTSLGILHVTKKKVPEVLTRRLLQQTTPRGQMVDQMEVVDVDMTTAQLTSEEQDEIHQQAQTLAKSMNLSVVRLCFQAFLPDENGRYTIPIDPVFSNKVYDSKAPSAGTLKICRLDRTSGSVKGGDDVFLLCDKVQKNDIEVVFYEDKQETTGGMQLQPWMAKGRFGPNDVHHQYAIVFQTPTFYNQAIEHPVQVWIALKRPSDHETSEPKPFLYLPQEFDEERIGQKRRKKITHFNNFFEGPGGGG

GST-Hu-p50 = GST-Hu-p50 (Homo sapiens, UniProt P19838 7-356)
GST-Hu-p50, sequence (P19838 7-356): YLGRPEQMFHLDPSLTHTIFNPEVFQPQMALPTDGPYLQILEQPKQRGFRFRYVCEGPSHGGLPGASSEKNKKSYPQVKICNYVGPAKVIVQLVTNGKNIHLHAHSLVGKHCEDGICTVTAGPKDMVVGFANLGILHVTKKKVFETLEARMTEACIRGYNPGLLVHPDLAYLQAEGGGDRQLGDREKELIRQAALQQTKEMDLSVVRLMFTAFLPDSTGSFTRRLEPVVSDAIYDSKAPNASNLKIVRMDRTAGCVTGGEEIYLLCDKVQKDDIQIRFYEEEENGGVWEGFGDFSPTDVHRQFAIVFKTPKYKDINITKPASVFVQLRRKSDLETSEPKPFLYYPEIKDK

Sequence	binding signal (GST-Ap-NF-kB RHD) [z-score]	binding signal [1] [z-score]	binding signal [2] [z-score]	binding signal (GST-Co-NF-kB) [z-score]	binding signal (GST-Dm-Relish) [z-score]	binding signal (GST-Aq-NF-kB) [z-score]	binding signal (GST-Hu-p50) [z-score]
CCGATTAACATCAGGGGATCACCTGATGTTAATCGGGTCTTGATTCGCTTGACGCTGCTG	7.26	5.39	6.05	2.95	9.04	6.68	4.71
CCGATTAACATCAAAGTCCCCCCTGATGTTAATCGGGTCTTGATTCGCTTGACGCTGCTG	7.56	6.37	5.95	9.05	7.85	6.3	5.64
CCGATTAACATCAGGGGAACGGATGATGTTAATCGGGTCTTGATTCGCTTGACGCTGCTG	4.83	5.28	6.1	4.35	1.58	3.47	3.91
CCGATTAACATCAGGGGATTCACTGATGTTAATCGGGTCTTGATTCGCTTGACGCTGCTG	7.47	7.31	7.91	3.35	10.3	6.42	6.59
CCGATTAACATCAAAAATTCCCCTGATGTTAATCGGGTCTTGATTCGCTTGACGCTGCTG	10.4	12.8	14	9.75	9.69	9.6	7.99
CCGATTAACATCACGGGGGGTACTGATGTTAATCGGGTCTTGATTCGCTTGACGCTGCTG	5.05	3.22	3.15	4.54	3.63	3.58	3.25
CCGATTAACATCAGGGGAACCACTGATGTTAATCGGGTCTTGATTCGCTTGACGCTGCTG	7.59	6.92	7.26	5.2	10.4	7.58	5.33
CCGATTAACATCAAGTATTCCCCTGATGTTAATCGGGTCTTGATTCGCTTGACGCTGCTG	8.17	9.28	8.86	7.58	7.14	6.74	5.87
CCGATTAACATCAGGGGAACCCCTGATGTTAATCGGGTCTTGATTCGCTTGACGCTGCTG	12.5	11.6	11.2	6.69	10.5	10.7	7.08
CCGATTAACATCAAAAATCCCAGTGATGTTAATCGGGTCTTGATTCGCTTGACGCTGCTG	3.43	3.35	2.65	2.44	7.35	3.8	3.5
